We go through 48 molecules from PubChem BioAssay AID1529 (NMMLSC, 2009).

Each structure is given as a SMILES string. The campaign covered roughly 290,000 compounds. About 4,200 (1.4%) were called active. This is one part of a sample in which actives are shown more often than they occur. Unmarked numbers belong to inactive results.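 How the source made its calls: active means binding response more than 3 SD above or below the average of its plate-row segment, actives on both sides; inconclusive means wells at one plate position flagged as instrument error; inactive means the rest.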

Chain of Mitogen-activated protein kinase kinase kinase 3 (Homo sapiens) (Q99759 whole entry, looked up): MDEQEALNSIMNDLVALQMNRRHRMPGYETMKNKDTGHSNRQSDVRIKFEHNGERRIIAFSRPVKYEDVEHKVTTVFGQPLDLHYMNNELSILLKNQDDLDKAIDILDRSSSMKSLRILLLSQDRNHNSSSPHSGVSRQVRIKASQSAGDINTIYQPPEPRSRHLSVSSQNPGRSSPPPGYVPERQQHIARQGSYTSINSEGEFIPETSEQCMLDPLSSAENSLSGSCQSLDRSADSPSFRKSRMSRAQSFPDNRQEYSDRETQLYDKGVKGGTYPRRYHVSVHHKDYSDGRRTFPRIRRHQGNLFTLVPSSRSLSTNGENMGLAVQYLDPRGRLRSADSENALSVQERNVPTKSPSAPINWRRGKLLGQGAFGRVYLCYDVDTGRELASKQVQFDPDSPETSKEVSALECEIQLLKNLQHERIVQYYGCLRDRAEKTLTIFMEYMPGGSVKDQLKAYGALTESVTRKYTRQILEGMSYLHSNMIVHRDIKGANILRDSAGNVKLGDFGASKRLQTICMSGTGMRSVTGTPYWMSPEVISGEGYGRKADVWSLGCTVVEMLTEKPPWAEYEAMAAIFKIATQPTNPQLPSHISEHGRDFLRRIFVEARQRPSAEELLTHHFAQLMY

The assay concerns the target Mitogen-activated protein kinase kinase kinase 3 (Homo sapiens) (UniProt Q99759). As to the kind of experiment: modulators of MEKK3-MEK5 PB1 binding, primary screen, biochemical, wildtype MEKK3, multiplex bead flow cytometry, Alexa488-MEK5 (AID 1529).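 Further: Alexa488 bead fluorescence after subtracting the streptavidin-only scavenger bead signal.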 As to conditions: bead-based flow cytometry, Alexa488-MEK5 binding to MEKK3; at 10 µM; actives lie on both sides; 0 = blocked by unlabeled MEK5, 100 = vehicle.
On to `CC(C)c1ccc(C(=O)NCCCc2ccccc2)cc1`, for which the binding response (% of control) was 2% [inhibitor] (active).

`COc1cc(-c2nnc(Cn3cc(C(F)(F)F)ccc3=O)o2)cc(OC)c1OC`: the binding response (% of control) was 2% [inhibitor] (active).

On to `CCOC(=O)COn1c(=O)c(-c2ccc(OCC)cc2)[n+]([O-])c2ccccc21`, for which the binding response (% of control) was 109%.

For `CC(=O)Nc1ccc(S(=O)(=O)N(C)c2nc3ccccc3nc2Cl)cc1`, the binding response (% of control) is 103%.

Turning to `CCOC(=O)c1ccc(NC(=O)CNC(=O)c2ccco2)cc1`, the binding response (% of control) is 108%.

As to `CN(C)/C=C/c1c(C#N)c(=O)ncn1Cc1ccccc1`, the binding response (% of control) was 103%.

Take `Cc1cc(C(=O)OCC(=O)N2c3ccccc3NC(=O)C2(C)C)c(C)n1-c1ccccc1`: the binding response (% of control) is 130% (active).

As to `COc1ccccc1CC(=O)Nc1ccc([N+](=O)[O-])cc1OC`, the binding response (% of control) was 139% (active).

As for `CCCC[C@@H]1CN=C(N)N1CCc1cccc(F)c1`, the binding response (% of control) was 106%.

In the case of `CC1(C)Cc2cccc(OCC(=O)N3CCN(c4ccc([N+](=O)[O-])cc4)CC3)c2O1`, the binding response (% of control) was 59% [inhibitor] (active).

As to `CC(C)C(C)NC(=O)COc1ncnc2ccccc12` (stereo not drawn), the binding response (% of control) was 106%.

As to `COc1ccc(/C=N/Nc2nc(-c3ccc(C)cc3)c(C#N)c(=O)[nH]2)cc1`, the binding response (% of control) was 104%.

Take `CC(=O)N1CCN(CC(C)(C)NS(=O)(=O)c2ccc(C)cc2)CC1`: the binding response (% of control) is 102%.

As to `CCOc1cc(C2C(C(=O)OC)=CN(C3CCCC3)C=C2C(=O)OC)cc(Br)c1O`, the binding response (% of control) is 80% [inhibitor] (active).

For the molecule `COc1cc(C(C)=O)ccc1OC(=O)CN1C(=O)c2ccccc2C1=O`, the binding response (% of control) was 102%.

Regarding `O=C(O)C1=NN(c2c(F)c(F)cc(F)c2F)C(=O)CC1`, the binding response (% of control) was 95%.

For the molecule `Oc1ccc(Br)cc1/C=N/Nc1ccccn1`, the binding response (% of control) was 99%.

Take `CCn1c(SCC(=O)NC2CCCC2)nnc1-c1ccoc1C`: the binding response (% of control) was 98%.

In the case of `Cc1c(C(C)(C)O)[nH]c2ccc(C#N)cc12`, the binding response (% of control) is 103%.

`COc1cccc(NC(=O)CN(C)C(=O)/C=C/c2cc(OC)ccc2OC)c1`: the binding response (% of control) was 151% (active).

On to `COc1ccccc1CC(=O)Nc1ccc(F)cc1F`, for which the binding response (% of control) is 106%.

With `Cc1ccc(NC(=O)CN2CCC(C(N)=O)CC2)cc1[N+](=O)[O-]`, the binding response (% of control) is 98%.

For the molecule `Cc1[nH]c2ccccc2c1C(=O)COC(=O)c1c(-c2ccccc2)noc1C`, the binding response (% of control) is 108%.

As for `COC(=O)c1c(C)cc(O)c(C)c1O`, the binding response (% of control) was 102%.

Regarding `CN(CCNC(=O)c1cc2c(-c3ccccc3F)nn(C)c2s1)C1CCCCC1`, the binding response (% of control) is 108%.

On to `COc1cc(C)nc(N2CCCC(C(=O)NCC(C)C)C2)n1` (stereo not drawn), for which the binding response (% of control) is 130% (active).

As for `CCOc1ccccc1CNS(=O)(=O)c1cc(-c2cc(C)no2)ccc1C`, the binding response (% of control) is 96%.

Consider `Cc1onc(-c2ccccc2Cl)c1C(=O)OCC(=O)c1ccccc1`, for which the binding response (% of control) was 1% [inhibitor] (active).

For `CC(=O)Nc1ccc(C(=O)Nc2nc(-c3cc(C)n(Cc4ccccc4)c3C)cs2)cc1`, the binding response (% of control) was 131% (active).

Turning to `COC(C[C@@H]1O[C@@H]1C(=O)[C@@H](C)OCc1ccccc1)OC`, the binding response (% of control) was 102%.

Take `CCC(=O)N1CCN(c2ccccc2NC(=O)COc2cccc(C)c2C)CC1`: the binding response (% of control) is 102%.

For the molecule `CCn1cc(S(=O)(=O)c2cccc(C)c2)c(=O)c2cc(F)c(N3CCN(C)CC3)cc21`, the binding response (% of control) is 101%.

With `CCOc1ccccc1C1C(C(=O)OC)=CN(C)C=C1C(=O)OC`, the binding response (% of control) is 102%.

Regarding `CCOC(=O)N1CCN(C(=O)c2cn(C)c3ccc(S(=O)(=O)N(CC)CC)cc3c2=O)CC1`, the binding response (% of control) is 98%.

For `CCOC(=O)c1cc2occc2n1CC(=O)N1CCN(C(=O)c2ccco2)CC1`, the binding response (% of control) is 0% [inhibitor] (active).

Consider `COc1ccc(CN2CC[C@H]3C=CC[C@@H](C(=O)N4CCOCC4)[C@H]3C2=O)cc1OC`, for which the binding response (% of control) is 98%.

For `O=C(Nc1cccc(NC(=O)c2cccc(F)c2)c1)c1ccccc1`, the binding response (% of control) was 101%.

For `CCOC(=O)c1cc(-c2nnc(-c3cc(OC)c(OC)c(OC)c3)o2)c(C)nc1C`, the binding response (% of control) is 100%.

In the case of `CC1(C)C=Cc2c(ccc3c2OC[C@@H](c2ccc(O)cc2O)C3)O1`, the binding response (% of control) was 108%.

As to `O=c1c2ccccc2nnn1CSc1nnnn1-c1ccccc1`, the binding response (% of control) is 101%.

With `CN(CCC1CCOCC1)Cc1cn[nH]c1-c1ccc(-c2ccccc2)cc1`, the binding response (% of control) was 109%.

Turning to `C=CCn1c(-c2sc(-c3ccccc3)nc2C)n[nH]c1=S`, the binding response (% of control) is 99%.

Turning to `COC(=O)CCCC1=CC2=CC(=O)C(C)(OC(=O)c3cccs3)C(=O)C2=CN1CC1CC1` (stereo not drawn), the binding response (% of control) was 93%.

Regarding `C[C@H]1CC[C@]2(O[C@@H](CCO)C[C@@H](O)[C@@H]2O)O1`, the binding response (% of control) is 96%.

Consider `Cc1cc(C)cc(NC(=O)NCc2ccccn2)c1`, for which the binding response (% of control) was 101%.

In the case of `CCC/C(O)=C1\C(=O)CC(C)(C)CC1=Nc1ccccc1OC`, the binding response (% of control) is 102%.

As for `C/C=C/c1ccc(OCCCCN2CCC(C)CC2)c(OC)c1`, the binding response (% of control) was 69% [inhibitor] (active).

Regarding `COc1ccc(OCCCCN2CCC(C)CC2)cc1`, the binding response (% of control) is 108%.
